Source: PubChem BioAssay (Tox21)
Records with an inconclusive call do not appear. The source made the active and inactive calls. Calls come from the whole dose curve.

assay: qHTS assay to identify small molecule agonists of H2AX - cell viability counter screen (AID 1224847); settings: CHO-K1 viability, CellTiter-Glo luminescence, 3 h; series mostly up to 154 µM; activity change, negative = cytotoxicity: at the top concentration; note: nearly all actives have a fitted effect of over 30% in size; for activity change, negative = cytotoxicity: top concentration of the series differs between compounds
Description: National Center for Advancing Translational Sciences [NCATS]
NIH Chemical Genomics Center [NCGC]
U.S. Environmental Protection Agency [EPA]
National Institutes of Environmental Health Sciences [NIEHS]
National Toxicology Program [NTP]
U.S. Food and Drug Administration [FDA]
HTRF phospho-H2AX (Ser139) assay (Cisbio Bioassays, US) enables the quantitative detection of the histone variant H2AX when phosphorylated on serine 139. When double-stranded DNA breaks, either by ionizing radiation or endogenous physiological processes, H2AX becomes phosphorylated at Ser139. This phospho-Ser139 serves as a sensitive biomarker for the detection of such breaks, localizing the site of DNA repair. So, HTRF phospho-H2AX Ser139 is a pertinent assay to study genome stability, the cell cycle, DNA repair, and it serves as a biomarker for cancer, and to understand aging. Wild type CHO-K1 cells were used to identify the inducers of Phospho-H2AX Ser 139 from the Tox21 compound collections. Also cytotoxicity of the Tox21 10K compound library against the CHO-K1 cell line was tested by measuring the cell viability using CellTiter-Glo assay (Promega, Madison, WI).
Tox21 Assay Protocol Summary:
The CHO-K1 cells suspended in culture medium containing 10% FBS were dispensed at 1000 cells/ 3 ul/well in 1536-well white wall/solid bottom plates (Greiner Bio-One North America, NC) using a Multidrop Combi (Thermo Fisher Scientific Inc., Waltham, MA). After the assay plates were incubated at 37C overnight, 23 nl of compounds at 15 concentrations (from 5-48 columns) or positive control (from 1 to 4 columns) were transferred to the assay plates using a Pintool station (Wako, San Diego, CA) into each well resulting in a final DMSO concentration of 0.76%. After 3hr incubation at 37C, 3 uL/well CellTiter-Glo luminescent cell viability reagent (Promega Corporation, Madison, WI) was added using a Flying Reagent Dispenser (FRD) (Aurora Discovery, CA). After incubation at room temperature for 30 min, the luminescence intensity was read using a ViewLux plate reader (PerkinElmer, Waltham, MA).
% is set by controls: 0 for no effect and ±100 for the full control effect; potency is the fitted concentration of half-maximal effect.

SMILES | activity change, negative = cytotoxicity | Potency
COc1cc(Cl)c(OC)cc1N | 2.21% (inactive) | –
O=C1OC(=O)C2C3C=CC(C3)C12 (stereo not given) | -3.71% (inactive) | –
CC(C)(C)OCC1CO1 (stereo not given) | 0.21% (inactive) | –
CCOC(=O)C(F)(F)F | 5.62% (inactive) | –
CC(C)OC(=O)C(C)N(C(=O)c1ccccc1)c1ccc(F)c(Cl)c1 (stereo not given) | – | 56.6 µM (active)
Clc1ccc(Cn2c(CN3CCCC3)nc3ccccc32)cc1 | -7.82% [at 70.9 µM] (inactive) | –
ClCCOCCOCCCl | -0.309% (inactive) | –
CCCCOC(=O)CCCCCCCC(=O)OCCCC | 2.5% (inactive) | –
CN(C)C(=O)NC1(c2ccccc2)CCN(CC[C@@]2(c3ccc(F)c(F)c3)CN(C(=O)c3ccccc3)CCO2)CC1 | -1.56% (inactive) | –
CCC(CC)Nc1ccc(C)c(C)c1 | -13% (inactive) | –
C#C[C@]1(O)CC[C@H]2[C@@H]3CCc4cc(OC5CCCC5)ccc4[C@H]3CC[C@@]21C | – | 49.2 µM (active)
O=C1CCC(=O)O1 | 4.41% (inactive) | –
NS(=O)(=O)c1ccc(N2CCCCS2(=O)=O)cc1 | -0.0272% [at 70.9 µM] (inactive) | –
Cc1[nH]c(C)c(Cl)c(=O)c1Cl | -0.294% [at 31.6 µM] (inactive) | –
CN(C)c1ccc(/C=C/c2ccc([N+](=O)[O-])cc2)cc1 | -2.45% [at 14 µM] (inactive) | –
CCCCCCCCCCCc1ccccc1 | -0.987% (inactive) | –
CCCCCCCCCCCCCCOS(=O)(=O)O | -9.61% (inactive) | –
Cc1cc(C(=O)O)ccc1[N+](=O)[O-] | 8.58% (inactive) | –
CC(C)(C)Cl | 0.643% (inactive) | –
CCCCc1nc2cccnc2n1Cc1ccc(-c2ccccc2-c2nnn[nH]2)cc1 | 8.52% (inactive) | –

SMILES | activity change, negative = cytotoxicity | Potency
CCOc1ccc(O)cc1 | -0.668% (inactive) | –
C[N+]1(CC2COC(c3ccccc3)(C3CCCCC3)O2)CCCCC1 (stereo not given) | -7.65% [at 70.9 µM] (inactive) | –
CCOCC(O)COc1ccc(NC(=O)CC[S+](C)C)cc1 (stereo not given) | -0.941% [at 70.9 µM] (inactive) | –
Cc1c(N)cccc1[N+](=O)[O-] | 1.91% (inactive) | –
CC[N+]1(CC)CCC(=C(c2ccccc2)c2ccccc2)C1C (stereo not given) | -2.28% [at 70.9 µM] (inactive) | –
O=C1OC(CN2CCOCC2)CN1/N=C/c1ccc([N+](=O)[O-])o1 (stereo not given) | 3.31% [at 70.9 µM] (inactive) | –
COc1cc2c(cc1OC)C(C(C(=O)N(CCc1ccc(OC)c(OC)c1OC)CCc1ccc(OC)c(OC)c1OC)c1ccccc1)=NCC2 (stereo not given) | 6.15% [at 70.9 µM] (inactive) | –
O=C(O)C1(C(=O)Nc2ccc(Cl)cc2Cl)CC1 | 12.7% (inactive) | –
O=C(O)CNCC(=O)O | -1.6% [at 14 µM] (inactive) | –
CCCCCCCC#N | -5.03% (inactive) | –
CC(=O)[O][Al][O]C(C)=O | 0.628% (inactive) | –
COc1cc2nc(N(C)CCCNC(=O)C3CCCO3)nc(N)c2cc1OC (stereo not given) | -8.72% [at 70.9 µM] (inactive) | –
COc1ccc(C(=O)N2CCN(CC(=O)N3CCOCC3)CC2)cc1 | 1.19% [at 70.9 µM] (inactive) | –
Nc1cccc([N+](=O)[O-])c1 | -3.23% (inactive) | –
CCCCC1=NC2(CCCC2)C(=O)N1Cc1ccc(-c2ccccc2-c2nn[nH]n2)cc1 | 8.34% [at 70.9 µM] (inactive) | –
CCOC(=O)Cc1cccc2ccccc12 | 1.25% (inactive) | –
CCCCNc1ccc(C(=O)OCCOCCOCCOCCOCCOCCOCCOCCOCCOC)cc1 | -9.29% [at 70.9 µM] (inactive) | –
C/C=C/C(=O)CC | 0.284% [at 31.6 µM] (inactive) | –
CCCCC/C=C\C/C=C\CCCCCCCC(=O)NC(C)c1ccccc1 (stereo not given) | 5.12% [at 70.9 µM] (inactive) | –
O=C(O)CC(=O)C(=O)O | -0.34% (inactive) | –
